About 79,000 compounds went through this panel and 15% of them were active in at least one assay; those are over-represented in the sample as a whole. Cut-off read from the data, not from the text of the source: active = growth inhibition above about 70%; inactive = the rest.
Tests used:
[1] = NCI Yeast Anticancer Drug Screen. Data for the rad50 strain (AID 155);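 note: 0% = growth of vehicle-only cultures of the same strain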; details: S. cerevisiae rad50 strain growth inhibition; at 50.0 µM; stronger effect = higher value
Procedure, shortened: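 Vehicle-treated cultures provide the reference for the growth inhibition reported for compound-exposed, repair-deficient yeast.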

[2] = NCI Yeast Anticancer Drug Screen. Data for the mec2-1 strain (AID 157); details: S. cerevisiae mec2-1 strain, at 50.0 µM, stronger effect = higher value
Procedure, shortened: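 Using mec2-1 yeast: add compound, measure growth, express inhibition versus vehicle-treated cultures.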

[3] = NCI Yeast Anticancer Drug Screen. Data for the sgs1 mgt1 strain (AID 161);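 note: 0% = growth of cultures given vehicle only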; details: S. cerevisiae sgs1 mgt1 strain, at 50.0 µM, stronger effect = higher value
Procedure, shortened: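 Growth of a repair-deficient yeast mutant was monitored after compound treatment and expressed as inhibition relative to vehicle-treated cultures.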

[4] = NCI Yeast Anticancer Drug Screen. Data for the cln2 rad14 strain (AID 165);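 note: 0% = growth equal to vehicle treated cultures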; details: S. cerevisiae cln2 rad14 strain, at 50.0 µM, stronger effect = higher value
Procedure, shortened: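 Yeast strain cln2 rad14, bearing defects in cell cycle control and DNA repair, serves as the test system; values reflect growth inhibition compared with vehicle.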

[5] = NCI Yeast Anticancer Drug Screen. Data for the bub3 strain (AID 167); details: S. cerevisiae bub3 mutant strain, at 50.0 µM, stronger effect = higher value
Procedure, shortened: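 Mutant yeast screening strain plus compound; vehicle-treated cultures serve as the 0% inhibition reference.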

[6] = NCI Yeast Anticancer Drug Screen. Data for the mlh1 rad18 strain (AID 175); details: S. cerevisiae mlh1 rad18 strain growth inhibition; at 50.0 µM; stronger effect = higher value
Procedure, shortened: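 Steps: expose repair-defective yeast to compound; measure growth; express inhibition against vehicle-treated controls.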

Measured: growth inhibition

Oc1cc(-n2cccn2)c(O)cc1-n1cccn1
inactive: [1] 23.1% | [2] -4.75% | [3] 15.3% | [4] 5.25% | [5] 12.2% | [6] -39%

Cc1ccc(N=c2oc3c(ccc4ccccc43)nc2Nc2ccc(C)cc2)cc1
inactive: [1] -33.5% | [2] -32.5% | [3] -46.2% | [4] -35.5% | [5] -32.8% | [6] -19%

COc1ccccc1/C(=N\OCCC(=O)O)c1cccs1
inactive: [1] 2.15% | [2] -0.95% | [3] 5.95% | [4] 0.65% | [5] -1.25% | [6] -51.1%

Nn1c(Cc2ccccc2)n[nH]c1=O
inactive: [1] 10.2% | [2] -13.3% | [3] 12.2% | [4] 6.55% | [5] -9.4% | [6] -14.2%

Nc1nc(Cl)c2ncn(C3OC(CO)C(O)C3O)c2n1 (stereo unspecified)
inactive: [1] -8.1% | [2] -3.65% | [3] -1.9% | [4] -34.5% | [5] -5.2% | [6] 1.4%

CC[C@]1(O)C(=O)OCc2c1cc1n(c2=O)Cc2cc3c(N)cccc3nc2-1
inactive: [1] 16.1% | [2] 14% | [3] 9.75% | [4] -0.25% | [5] 14.2% | [6] 45%

c1ccc(-c2ccc(-c3ccccc3)cc2)cc1
inactive: [1] -14.5% | [2] -9.4% | [3] -15.1% | [4] -15.2% | [5] 18.6% | [6] -30.9%

O=C(c1ccccc1)N1C(=O)c2ccccc21
inactive: [1] -11.1% | [2] 5.75% | [3] -12.8% | [4] -16.3% | [5] 9.5% | [6] -15.5%

COc1ccc2c(c1)OC[C@@H]1c3cc(NC(=O)c4ccccc4)c(OC)cc3N(S(=O)(=O)c3ccccc3)[C@H]21
inactive: [1] -22.8% | [2] -6.4% | [3] -18.1% | [4] -3.3% | [5] 2.25% | [6] -2.25%

CCCCCCCCCCCCCCCCCC(=O)OCC(CO)OC(=O)CCCCCCCCCCCCCCCCC (stereo unspecified)
inactive: [1] 4.45% | [2] -9.65% | [3] 7.3% | [4] 6.95% | [5] 34.1% | [6] 29.7%

COC(=O)[C@H]1N[C@@H](C(=O)OC)C23CCC[C@H]2CC[C@]1(C(OC)OC)C3
inactive: [1] -3.5% | [2] 2.25% | [3] 14.4% | [4] -3.8% | [5] -0.65% | [6] -16.1%

O=C1C(=O)N(C23CC4CC(CC(C4)C2)C3)C(=S)N1c1ccccc1
inactive: [1] -9.7% | [2] -20.6% | [3] -44.2% | [4] -26% | [5] -24.7% | [6] -27.2%

COc1cccc(NC(=O)C(=O)C(C(C)=O)c2nc3ccc(Cl)cc3[nH]c2=O)c1 (stereo unspecified)
inactive: [1] -16.3% | [2] 3.7% | [3] -19.2% | [4] 15.4% | [5] 2.25% | [6] -5.4%

COc1ccc(N=NC(=S)NNc2ccc(OC)cc2Oc2ccccc2)c(Oc2ccccc2)c1
inactive: [1] 12.5% | [2] -0.4% | [3] 29.4% | [4] 11.8% | [5] -4.6% | [6] 3.35%

C[N+]1(C)C2Cc3ccccc3C1Cc1ccccc12
inactive: [1] -1.7% | [2] -11.6% | [3] 11.4% | [4] 10.4% | [5] 3.75% | [6] -57%

CCCCn1c(-c2ccccc2)cs/c1=N\NC(=O)Cn1c(C)nc2ccccc21
inactive: [1] -30.8% | [2] -8.3% | [3] -8.4% | [4] 18.9% | [5] -3.25% | [6] -16.8%

CSC(=O)c1sc(SC)[n+](-c2ccccc2)c1O
inactive: [1] 4.95% | [2] -20.2% | [3] -1% | [4] -5.5% | [5] -13.3% | [6] -7.9%

CCCCC1SCC(=O)N1c1nncs1 (stereo unspecified)
inactive: [1] 6.35% | [2] 24% | [3] 5.4% | [4] -3.8% | [5] 16.7% | [6] -3.2%

NC(=O)CNC(=O)CN1C(=O)c2ccccc2C1=O
inactive: [1] 9.05% | [2] -14.6% | [3] -13.1% | [4] 8.65% | [5] 2.1% | [6] -4.2%

Cc1cc(Br)ccc1N=Cc1ccc(C=Nc2ccc(Br)cc2C)cc1
inactive: [1] -6.75% | [2] -17.6% | [3] -11.8% | [4] -2.5% | [5] -3.65% | [6] -0.2%

O=C1CC2(CCc3ccccc32)C(=O)N1CN1CCN(c2ccccn2)CC1 (stereo unspecified)
inactive: [1] 0.55% | [2] 3.5% | [3] -10% | [4] -9.15% | [5] -1.9% | [6] 18.1%

Source: PubChem BioAssay (NCI)
